From PubChem BioAssay (NCATS)
“And” between values parts separate entries of the source, which are not always exact repeats. Equal values may be shown once. Results filed as inconclusive are left out. Where a call stands in place of a potency, no number is given. A structure can be active in one record and inactive in another. The source made the active and inactive calls. The call rests on the fitted dose curve; in most records, active means well fitted curve in the direction sought with a large enough effect; inconclusive means small, poorly fitted or top-dose-only effect, or another doubt; inactive means no such curve, though single readings can be large; an effect the other way counts as inactive or inconclusive.

Tested on: not listed separately
Assay: Cellular Toxicity (caspase-3) NIH 3T3 (AID 666)
Conditions: NIH 3T3 caspase-3 activation, apoptosis/toxicity, 0% DMSO, 100% is 100 µM tamoxifen; series mostly up to 92.2 µM
Outline: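 Concentration-response qHTS in NIH 3T3 mouse fibroblasts scores caspase-3/7 activation as rising luminescence after 16 hr compound exposure. Signals are scaled between DMSO-only and 100 uM tamoxifen.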
For Brc1ccccc1, the outcome was “inactive”. For CCOP(=S)(OCC)SCSC(C)(C)C, the outcome was “inactive”. With C=C(C)C#N the outcome was “inactive”. In the case of CCSC(=O)Cl, the outcome is reported as “inactive”. In the case of Cc1cccc([N+](=O)[O-])c1, the outcome is reported as “inactive”. In the case of Nc1c(Cl)c(Cl)nc(C(=O)O)c1Cl, the outcome is reported as “inactive”. For CC(C)(C)OOC(C)(C)C, the outcome was “inactive”. In the case of C=C(C)C(=O)OCC1CO1 (configuration not stated), the outcome is reported as “inactive”. For Cc1ccc([N+](=O)[O-])cc1C, the outcome was “inactive”. In the case of O=[N+]([O-])c1ccc(Cl)c(Cl)c1, the outcome is reported as “inactive”. For C=CC(=C)C, the outcome was “inactive”. For Cc1ccc2ccccc2c1, the outcome was “inactive”. With Nc1ccccc1Cl the outcome was “inactive”. For Clc1ccc2ccccc2c1, the outcome was “inactive”. In the case of [O-][Br+2]([O-])O, the outcome is reported as “inactive”. With Clc1nc(Cl)nc(Nc2ccccc2Cl)n1 the outcome was “inactive”. With OCC1CO1 (configuration not stated) the outcome was “inactive”. With C=CCOC(=O)c1ccccc1N the outcome was “inactive”. For C=CC(N)=O, the outcome was “inactive”. In the case of CC(C)(c1ccccc1)c1ccc(O)cc1, the outcome is reported as “inactive”. With CCN(CC)c1ccccc1 the outcome was “inactive”. With S=C=Nc1cccc2ccccc12 the outcome was “inactive”. With N#CCCCl the outcome was “inactive”. In the case of O=NN(CCO)CCO, the outcome is reported as “inactive”. For Cc1ccccc1N, the outcome was “inactive”. In the case of C=CCOC(C)=O, the outcome is reported as “inactive”. For CCCC(=O)Cl, the outcome was “inactive”. In the case of NC(=S)Nc1ccccc1, the outcome is reported as “inactive”. In the case of O=C(Cl)/C=C/C(=O)Cl, the outcome is reported as “inactive”. In the case of C=C(Cl)Cl, the outcome is reported as “inactive”. With ClCBr the outcome was “inactive”. With COc1ccc(C=O)cc1OC the outcome was “inactive”. In the case of C=CC(=O)OCC, the outcome is reported as “inactive”. In the case of c1nc[nH]n1, the outcome is reported as “inactive”. With c1ccc2c(c1)CCCC2 the outcome was “inactive”. With CCCSC(=O)Cl the outcome was “inactive”. With Clc1cccc(C(Cl)(Cl)Cl)n1 the outcome was “inactive”. With O=NN(c1ccccc1)c1ccccc1 the outcome was “inactive”. With C1CCC2CCCCC2C1 (configuration not stated) the outcome was “inactive”. For CC(O)CCl (configuration not stated), the outcome was “inactive”.

Tested on: not listed separately
Assay: Cellular Toxicity (caspase-3) Renal Proximal Tubule (AID 667);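 further: cells exposed to compound for 16 hours at 37 °C before detection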
Conditions: renal proximal tubule cells; at 91.7 µM (top of the series), primary cells freshly taken from rat, solvent-only wells 0%, staurosporine 100% unless noted
Outline: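 Luminescent caspase 3/7 signal from peptide-aminoluciferin cleavage measures apoptosis in freshly isolated rat kidney proximal tubule cells after 16 h compound exposure. Concentration-response data are normalized to DMSO and 10 uM staurosporine, and AC50 values come from Hill equation fits.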
In the case of Brc1ccccc1, the caspase-3 activation is reported as -10.7% (inactive). In the case of CCOP(=S)(OCC)SCSC(C)(C)C, the caspase-3 activation is reported as -0.898% (inactive). In the case of C=C(C)C#N, the caspase-3 activation is reported as 7.27% (inactive). In the case of CCSC(=O)Cl, the caspase-3 activation is reported as 8.48% (inactive). In the case of Cc1cccc([N+](=O)[O-])c1, the caspase-3 activation is reported as 5.52% (inactive). With Nc1c(Cl)c(Cl)nc(C(=O)O)c1Cl the caspase-3 activation was -0.472% (inactive). For CC(C)(C)OOC(C)(C)C, the caspase-3 activation was 11.1% (inactive). In the case of C=C(C)C(=O)OCC1CO1 (configuration not stated), the caspase-3 activation is reported as -4.2% (inactive). In the case of Cc1ccc([N+](=O)[O-])cc1C, the caspase-3 activation is reported as -2.52% (inactive). With O=[N+]([O-])c1ccc(Cl)c(Cl)c1 the caspase-3 activation was 4.74% [at 91.7 µM] (inactive). For C=CC(=C)C, the caspase-3 activation was -6.39% (inactive). For Cc1ccc2ccccc2c1, the caspase-3 activation was 18.4% (inactive). In the case of Nc1ccccc1Cl, the caspase-3 activation is reported as 2.73% (inactive). For Clc1ccc2ccccc2c1, the caspase-3 activation was 7.88% (inactive). For [O-][Br+2]([O-])O, the caspase-3 activation was -18.8% (inactive) and -17.4% (inactive). With Clc1nc(Cl)nc(Nc2ccccc2Cl)n1 the caspase-3 activation was -3.95% (inactive). For OCC1CO1 (configuration not stated), the caspase-3 activation was 0.454% (inactive). In the case of C=CCOC(=O)c1ccccc1N, the caspase-3 activation is reported as 0.151% [at 91.7 µM] (inactive). For C=CC(N)=O, the caspase-3 activation was 6.41% (inactive) and -1% (inactive). In the case of CC(C)(c1ccccc1)c1ccc(O)cc1, the caspase-3 activation is reported as 4.59% (inactive). For CCN(CC)c1ccccc1, the caspase-3 activation was 2.98% (inactive). With S=C=Nc1cccc2ccccc12 the caspase-3 activation was -4.28% (inactive). In the case of N#CCCCl, the caspase-3 activation is reported as -13% (inactive) and 8.86% (inactive). In the case of O=NN(CCO)CCO, the caspase-3 activation is reported as 4.45% (inactive). With C=CCOC(C)=O the caspase-3 activation was -7.63% (inactive). With CCCC(=O)Cl the caspase-3 activation was 6.16% (inactive). In the case of NC(=S)Nc1ccccc1, the caspase-3 activation is reported as 12.5% [at 91.7 µM] (inactive) and -6.92% [at 91.7 µM] (inactive). For O=C(Cl)/C=C/C(=O)Cl, the caspase-3 activation was -3.63% (inactive). With C=C(Cl)Cl the caspase-3 activation was 1.42% (inactive). With ClCBr the caspase-3 activation was -5.04% (inactive). For COc1ccc(C=O)cc1OC, the caspase-3 activation was -4.32% (inactive). In the case of C=CC(=O)OCC, the caspase-3 activation is reported as -0.996% (inactive). For c1nc[nH]n1, the caspase-3 activation was 6.18% (inactive). With c1ccc2c(c1)CCCC2 the caspase-3 activation was -4.18% (inactive). In the case of CCCSC(=O)Cl, the caspase-3 activation is reported as 5.81% (inactive). For Clc1cccc(C(Cl)(Cl)Cl)n1, the caspase-3 activation was 4.49% (inactive). In the case of O=NN(c1ccccc1)c1ccccc1, the caspase-3 activation is reported as 1.42% (inactive). For C1CCC2CCCCC2C1 (configuration not stated), the caspase-3 activation was -7.58% (inactive). For CC(O)CCl (configuration not stated), the caspase-3 activation was 7.82% (inactive).

Molecular target: Cytochrome P450 3A4 (Homo sapiens) (UniProt P08684)
Sequence (P08684 whole entry, looked up): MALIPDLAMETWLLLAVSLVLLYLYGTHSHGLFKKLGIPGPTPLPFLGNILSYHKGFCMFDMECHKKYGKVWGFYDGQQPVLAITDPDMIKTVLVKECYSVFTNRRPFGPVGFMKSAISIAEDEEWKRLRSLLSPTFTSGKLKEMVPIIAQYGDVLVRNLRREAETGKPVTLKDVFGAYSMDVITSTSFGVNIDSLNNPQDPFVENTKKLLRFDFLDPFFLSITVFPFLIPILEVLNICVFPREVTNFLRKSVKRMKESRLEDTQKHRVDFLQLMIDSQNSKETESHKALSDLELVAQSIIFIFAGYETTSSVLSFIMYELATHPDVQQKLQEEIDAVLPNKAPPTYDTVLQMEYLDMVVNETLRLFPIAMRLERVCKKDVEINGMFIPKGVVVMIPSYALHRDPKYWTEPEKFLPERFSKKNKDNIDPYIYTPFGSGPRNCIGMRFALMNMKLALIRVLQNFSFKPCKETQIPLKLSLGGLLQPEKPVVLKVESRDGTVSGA
Assay: qHTS Assay for Inhibitors and Substrates of Cytochrome P450 3A4 (AID 884); further: nearly all actives have a fitted effect of over 50% in size; further: potency means the concentration at half of the fitted maximal effect
Conditions: recombinant CYP3A4, Luciferin-PPXE luminescence; series mostly up to 57.1 µM
Outline: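 20 nM human CYP3A4 with 25 uM Luciferin-PPXE (at KM) in 200 mM KPO4, preincubated 10 min with compound; NADPH regeneration started a 60 min RT reaction. Luciferin detected by luminescence, normalized to 57 uM ketoconazole as full inhibition.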
With Brc1ccccc1 the Potency was “inactive”. In the case of CCOP(=S)(OCC)SCSC(C)(C)C, the Potency is reported as “inactive”. With CC(C)(C)OOC(C)(C)C the Potency was “inactive”. With C=C(C)C(=O)OCC1CO1 (configuration not stated) the Potency was “inactive”. With Cc1ccc([N+](=O)[O-])cc1C the Potency was “inactive”. For O=[N+]([O-])c1ccc(Cl)c(Cl)c1, the Potency was “inactive”. With C=CC(=C)C the Potency was “inactive”. In the case of Cc1ccc2ccccc2c1, the Potency is reported as “inactive”. In the case of Nc1ccccc1Cl, the Potency is reported as “inactive”. For Clc1ccc2ccccc2c1, the Potency was “inactive”. For Clc1nc(Cl)nc(Nc2ccccc2Cl)n1, the Potency was “inactive”. In the case of OCC1CO1 (configuration not stated), the Potency is reported as “inactive”. With C=CCOC(=O)c1ccccc1N the Potency was “inactive”. In the case of CCN(CC)c1ccccc1, the Potency is reported as “inactive”. In the case of N#CCCCl, the Potency is reported as “inactive”. For Cc1ccccc1N, the Potency was “inactive and 25.1 µM (active)”. In the case of C=CCOC(C)=O, the Potency is reported as “inactive”. With CCCC(=O)Cl the Potency was “inactive”. For NC(=S)Nc1ccccc1, the Potency was “inactive”. In the case of O=C(Cl)/C=C/C(=O)Cl, the Potency is reported as “inactive”. With C=C(Cl)Cl the Potency was “inactive”. With COc1ccc(C=O)cc1OC the Potency was “inactive”. For C=CC(=O)OCC, the Potency was “inactive”. With c1ccc2c(c1)CCCC2 the Potency was “inactive”. For CCCSC(=O)Cl, the Potency was “inactive”. In the case of O=NN(c1ccccc1)c1ccccc1, the Potency is reported as “inactive”. For C1CCC2CCCCC2C1 (configuration not stated), the Potency was “inactive”. With CC(O)CCl (configuration not stated) the Potency was “inactive”.
